Hits are enriched below; roughly 3% of the tested compounds scored in any of these assays.
SENP6 block = inhibitors of human SENP6 protease; Q9GZR1; Recombinant SENP6 catalytic domain, aminoluciferin luminescence; inhibition, % at 10 µM; 330,000 tested, 1.8% active;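 active means inhibition above about 50% at the single tested dose, limit read from the data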
SENP7 inh = blocks the human protease SENP7. Q9BQF6. recombinant SENP7, Z-RLRGG-aminoluciferin luminescence, 40 min. inhibition, % at 5 µM. 330,000 tested, 1.5% active. AID 434973;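 active means inhibition above about 50% at the single test dose, limit read from the data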
Target sequence (Q9BQF6 706-1050 limits assumed): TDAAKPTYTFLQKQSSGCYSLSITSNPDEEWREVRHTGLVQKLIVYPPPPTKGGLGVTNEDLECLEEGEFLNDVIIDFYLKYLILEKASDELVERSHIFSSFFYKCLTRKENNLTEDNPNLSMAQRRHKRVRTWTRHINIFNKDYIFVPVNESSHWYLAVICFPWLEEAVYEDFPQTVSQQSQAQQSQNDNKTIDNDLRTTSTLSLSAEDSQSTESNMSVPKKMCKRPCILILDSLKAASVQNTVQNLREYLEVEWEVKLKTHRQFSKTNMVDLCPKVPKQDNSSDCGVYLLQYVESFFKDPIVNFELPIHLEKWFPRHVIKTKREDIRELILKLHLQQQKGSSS
TRAIL sens C8 = sensitizes caspase-8 expressing cells to TRAIL | inhibition (viability loss, TRAIL sensitization), % at 10 µM | 360,000 tested, 1% active | NB7+C8 cells + TRAIL, ATPlite viability luminescence | AID 624354;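 active means compounds causing at least 50% loss of cell viability in the single-dose screen, relative to plate controls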
PPC-1+TRAIL kill = kills PPC-1 cancer cells in the presence of TRAIL. 220,000 tested, 0.41% active. PPC-1 cells + TRAIL, ATPLite viability luminescence. cell killing (% activity), % at 4 µM or 5 µM;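 active means cell killing above 50% in the first pass at 4 µM, then a duplicate retest at 5 µM averaging 50% or more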
SENP8 block-1 = blocks human SENP8 cleavage of Nedd8 substrate | Q96LD8 | recombinant SENP8, Nedd8 substrate fluorescence | inhibition, % at 20 µM | 360,000 tested, 0.64% active; in the data active means inhibition mostly above about 40%, no sharp cut-off; inactive means mostly below about 27%
Target sequence (Q96LD8 whole entry, looked up): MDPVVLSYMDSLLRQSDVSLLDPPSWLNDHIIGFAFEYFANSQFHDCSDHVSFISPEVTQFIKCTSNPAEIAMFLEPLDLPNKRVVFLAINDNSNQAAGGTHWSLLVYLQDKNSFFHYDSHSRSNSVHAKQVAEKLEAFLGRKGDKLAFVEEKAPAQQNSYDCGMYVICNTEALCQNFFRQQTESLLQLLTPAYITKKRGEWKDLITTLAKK
SENP8 block-2 = blocks the human protease SENP8; Q96LD8; purified SENP8, Z-RLRGG-aminoluciferin cleavage, luminescence; inhibition, % at 10 µM; 330,000 tested, 1.2% active; AID 2540; in the data active means inhibition above about 50%
PPC1 cytotox = PPC-1 cell cytotoxicity. 1,200 tested, 50% active. PPC-1 viability, ATPlite luminescence, overnight. cytotoxicity, % at 5 µM. shares compounds with PPC-1+TRAIL kill. AID 1447;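 active means reconfirmed compounds whose average cytotoxicity reaches 50% or more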
Hits are given with their value.

`O=c1c(O)c(-c2cc(O)c(O)c(O)c2)oc2cc(O)cc(O)c12` gave SENP6 block inactive, SENP7 inh inactive, TRAIL sens C8 inactive, SENP8 block-1 38.9 and SENP8 block-2 inactive.
Screening OC(c1ccc(F)c(F)c1)c1nc(-c2cc(F)cc(F)c2)cs1 (configuration not stated) returned TRAIL sens C8 inactive and SENP8 block-1 inactive.
Screening O=C(Nc1ccc(-c2ccccc2)cc1)c1ccccc1 returned SENP6 block inactive, SENP7 inh inactive, TRAIL sens C8 inactive, SENP8 block-1 inactive and SENP8 block-2 inactive.
Screening Cc1ccc(Nc2ncccc2C(=O)O)cc1C returned SENP6 block inactive, SENP7 inh inactive, TRAIL sens C8 inactive, PPC-1+TRAIL kill inactive, SENP8 block-1 inactive and SENP8 block-2 inactive.
Screening CC(=O)Nc1ccc(NC(=O)/C=C/c2ccc3c(c2)OCO3)cc1 returned SENP6 block inactive, SENP7 inh inactive, TRAIL sens C8 inactive, PPC-1+TRAIL kill inactive, SENP8 block-1 inactive and SENP8 block-2 inactive.
Screening C[C@@H]1CN([C@@H](C)CO)C(=O)CCCn2nncc2CO[C@H]1CN(C)C(=O)c1ccncc1 returned TRAIL sens C8 inactive and SENP8 block-1 inactive.
Screening O=C(COC(=O)c1cccc2c1C(=O)c1ccccc1C2=O)NC1CCCCC1 returned SENP6 block inactive, SENP7 inh inactive, TRAIL sens C8 inactive, PPC-1+TRAIL kill inactive, SENP8 block-1 inactive and SENP8 block-2 inactive.
For N/C(=N\OC(=O)c1ccccc1)C(Cc1ccccc1)C(=O)NOC(=O)c1ccccc1 (configuration not stated) the results were TRAIL sens C8 89.4 and SENP8 block-1 inactive.
CC(C)(C)c1ccc(S(=O)(=O)Nc2cccc(C3OCCCO3)c2)cc1 was read as SENP6 block inactive, SENP7 inh inactive, TRAIL sens C8 inactive, PPC-1+TRAIL kill inactive, SENP8 block-1 inactive and SENP8 block-2 inactive.
Screening CSc1nsc(NC(=O)OCc2ccc(Cl)cc2)n1 returned SENP6 block inactive, SENP7 inh inactive, TRAIL sens C8 inactive, SENP8 block-1 inactive and SENP8 block-2 inactive.
For CC1=NN(c2ccccc2)C(=O)/C1=C/c1c(O)n(-c2ccc(F)cc2)[nH]c1=O the results were SENP6 block 58, SENP7 inh inactive, TRAIL sens C8 inactive, PPC-1+TRAIL kill inactive, SENP8 block-1 inactive and SENP8 block-2 inactive.
Screening CC(=O)N1CCc2c(sc(NC(=O)CS(=O)(=O)c3ccc(F)cc3)c2C(N)=O)C1 returned SENP6 block inactive, SENP7 inh inactive, TRAIL sens C8 inactive, SENP8 block-1 inactive and SENP8 block-2 inactive.
O=C(N/N=C/C(Br)=C\c1ccccc1)c1ccco1 was read as SENP6 block inactive, SENP7 inh inactive, TRAIL sens C8 inactive, PPC-1+TRAIL kill inactive, SENP8 block-1 inactive and SENP8 block-2 inactive.
COc1ccc(NC(=O)C2CC3CCC2C3)c(OC)c1 (configuration not stated) was read as SENP6 block inactive, SENP7 inh inactive, TRAIL sens C8 inactive, SENP8 block-1 inactive and SENP8 block-2 inactive.
Screening Cn1c2c(c(=O)n(C)c1=O)CS(=O)c1ccccc1N2 (configuration not stated) returned TRAIL sens C8 inactive and SENP8 block-1 inactive.
For Cc1nn(-c2ccccc2)c2nc(N)c(C#N)c(-c3ccc(F)cc3)c12 the results were SENP6 block inactive, SENP7 inh inactive, TRAIL sens C8 57.7, PPC-1+TRAIL kill inactive, SENP8 block-1 inactive and SENP8 block-2 inactive.
Screening C=CCn1c(SCC(=O)NC(=O)NCCC)nnc1C1CCCCC1 returned SENP6 block inactive, SENP7 inh inactive, TRAIL sens C8 inactive, PPC-1+TRAIL kill inactive, SENP8 block-1 inactive, SENP8 block-2 inactive and PPC1 cytotox inactive.
O=C(COC(=O)c1ccccc1C(=O)c1ccc(Cl)c([N+](=O)[O-])c1)NC1CCCCCC1 was read as SENP6 block inactive, SENP7 inh inactive, TRAIL sens C8 94.0, PPC-1+TRAIL kill inactive, SENP8 block-1 inactive and SENP8 block-2 inactive.
`Nc1nnnn1/N=C/c1cccc(O)c1` gave SENP6 block inactive, SENP7 inh inactive, TRAIL sens C8 inactive, PPC-1+TRAIL kill inactive, SENP8 block-1 inactive and SENP8 block-2 inactive.
Screening CCCCc1c(-c2cccc(Cl)c2)ncn1CCc1ccccc1OC returned TRAIL sens C8 inactive and SENP8 block-1 inactive.
For Oc1ccccc1C=Nc1ccccc1-c1nc2ccccc2[nH]1 the results were SENP6 block inactive, SENP7 inh inactive, TRAIL sens C8 52, PPC-1+TRAIL kill inactive, SENP8 block-1 inactive and SENP8 block-2 inactive.
CCn1c(=O)ccc2cc([N+](=O)[O-])ccc21 was read as SENP6 block inactive, SENP7 inh inactive, TRAIL sens C8 inactive, PPC-1+TRAIL kill inactive, SENP8 block-1 inactive and SENP8 block-2 inactive.
Cc1ccc(NC(=O)c2cc3c(s2)CCCC3)cc1 was read as SENP6 block inactive, SENP7 inh inactive, TRAIL sens C8 inactive, PPC-1+TRAIL kill inactive, SENP8 block-1 inactive and SENP8 block-2 inactive.
For O=C(Nc1ccc2c(c1)nc1n2CCSC1)c1ccccc1 the results were SENP6 block inactive, SENP7 inh inactive, TRAIL sens C8 62.2, PPC-1+TRAIL kill 57.4, SENP8 block-1 inactive, SENP8 block-2 inactive and PPC1 cytotox inactive.
O=C(c1ccc(Cl)cc1)c1cnc(-c2ccc(Cl)cc2)s1 was read as SENP6 block inactive, SENP7 inh inactive, TRAIL sens C8 inactive, PPC-1+TRAIL kill inactive, SENP8 block-1 inactive and SENP8 block-2 inactive.
`Cc1ccccc1NC(=O)c1sc(Cl)nc1C` gave SENP6 block inactive, SENP7 inh inactive, TRAIL sens C8 inactive, PPC-1+TRAIL kill inactive, SENP8 block-1 inactive and SENP8 block-2 inactive.
For CNc1ncnc2c1ncn2[C@H]1CN(Cc2ccc3c(c2)OCO3)C[C@@H](CO)O1 the results were TRAIL sens C8 inactive and SENP8 block-1 inactive.
Screening Cc1cc(N2CCCC2)ccc1NC(=O)CN1C(=O)NC2(CCCCC2)C1=O returned SENP6 block inactive, SENP7 inh inactive, TRAIL sens C8 inactive, SENP8 block-1 inactive and SENP8 block-2 inactive.
